Compounds with a hit are over-represented: about 4.4% of the library has one in this group of screens.
Cav32 inh = blocks human Cav3.2 T-type calcium channel; B-score at 10 µM; Cav3.2-expressing cells, Fluo-4 calcium fluorescence FDSS; stronger effect = lower value; actives 4% (n = 100,000); O95180;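 active = single-dose well whose peak fluorescence ratio is a statistical outlier from its plate by either plate-standardised score or position-corrected B-score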
HUVEC tox IL1B = toxic to HUVEC cells under IL-1B stimulation | HUVEC cell count loss, Hoechst imaging, IL-1B stimulated | cell count reduction, % at 2 µM | actives 0.41% (n = 94,000) | AID 845;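 active = cell count reduction more than 3 SD above the screen-wide mean, cut at about 70% in these data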;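 note: normalized per plate to untreated control cells as the no-loss baseline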
IL1B NFkB pot = enhances IL-1B driven NFkB nuclear translocation; HUVEC IL-1B NFkB p65 nuclear translocation imaging; activation, % at 2 µM; actives 0.3% (n = 94,000);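 active = activation above 40%, about the mean plus 3 SD, also judged a hit on visual image review; inconclusive = activation above 40% but not a hit on visual review; inactive = activation not above 40% and no visual hit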;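 note: percent activation is computed from the nuclear over cytoplasmic p65 intensity ratio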
NFkB transloc inh = blocks IL-1B driven NFkB nuclear translocation in HUVEC cells; actives 0.43% (n = 94,000); inhibition, % at 2 µM; HUVEC IL-1B NFkB p65 nuclear translocation imaging;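 active = inhibition above about 30% together with a positive call from visual inspection of the well image, limit read from the data; inconclusive = inhibition above a set limit but visual check negative; inactive = inhibition not above a set limit, visual check negative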;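 note: nuclear over cytoplasmic p65 intensity ratio measured by imaging; 0% = IL-1B stimulated DMSO wells and 100% = unstimulated DMSO wells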
* = called active by the depositor; ? = inconclusive; nt = no result given.

SMILES	Cav32 inh	HUVEC tox IL1B	IL1B NFkB pot	NFkB transloc inh
COc1ccc(OC)c(C(c2nnnn2C2CCCC2)N2CCN(c3ccccc3F)CC2)c1 (stereo not drawn)	-6.1*	-12	21	-21
CCn1c(Cc2ccccc2)nnc1SCC(=O)Nc1nccs1	0.17	-22	10	-10
CCS(=O)(=O)n1nc(NCc2cccc(OC)c2)nc1NCc1cccc(OC)c1	-4.2*	5	-3	3
Cc1ccc(CSC2=NCCN2C(=O)C2CC2)cc1	-0.4	-27	25	-25
CC(C)C(=O)Nc1cccc(C(=O)Nc2nccs2)c1	0.95	-10	12	-12
Cc1cc(C(=O)NC2CCCc3ccccc32)no1 (stereo not drawn)	0.32	nt	nt	nt
COc1cc(/C=C/C(=O)NNc2c(F)c(F)cc(F)c2F)ccc1OC(F)F	-4.3*	-7	6	-6
CCc1ccc(C(=O)Cn2ncc(Cl)c(Cl)c2=O)cc1	1	5	-56	56*
COc1ccc(-n2c(Cc3cccn3C)nnc2SCC(=O)Nc2ccc(C)c(Cl)c2)cc1	-4.2*	nt	nt	nt
O=C1CCCC2=C1C(c1cccs1)Nc1ccc3ncccc3c12 (stereo not drawn)	1.5	-4	5	-5
c1ccc(-c2noc(CSc3nnc(Cc4cccs4)n3-c3ccccc3)n2)cc1	-4.7*	-22	22	-22
CCOC(=O)CC1=CC(C)(CC(=O)OCC)C(C#N)(C#N)C(N)=C1C#N (stereo not drawn)	0.081	-20	13	-13
COc1cccc(CNc2cnc3ccccc3c2)c1O	-4.5*	-16	1	-1
CCCC(C)C(=O)NCc1ccccc1OC (stereo not drawn)	-0.033	0	123*	-123
Cc1ccc(NC(=O)CN(c2cc(C)cc(C)c2)S(=O)(=O)c2c(C)noc2C)nc1	-4.5*	-43	-1	1
COc1ccc(S(=O)(=O)n2nc(OC(=O)c3cccs3)cc2NC(=O)c2cccs2)cc1	-0.051	nt	nt	nt
CCOc1cc(S(=O)(=O)NCc2ccccn2)ccc1Cl	0.87	-37	12	-12
COC(=O)c1ccc(C(=O)OC)c(NC(=O)COC(=O)C2CCC(C(C)(C)C)CC2)c1 (stereo not drawn)	-4.8*	-11	4	-4
c1ccc(-n2nnnc2OCCOc2nnnn2-c2ccccc2)cc1	-0.6	94*	-24	24
CCCCC(=O)Nc1ccc(C(=O)N2CCN(C)CC2)cc1	nt	4	8	-8
Cc1ccc(NC(=S)N2CCC(N(C)CC3CCCO3)CC2)c(C)c1 (stereo not drawn)	0.38	9	-9	-8
Cc1ccc(C2(C)NC(=O)N(CCOc3ccccc3)C2=O)cc1 (stereo not drawn)	-3.3*	-2	8	-8
CCc1ccc(C(C(=O)NCCOC)N(C(=O)Cn2nnc3ccccc32)c2cccnc2)cc1 (stereo not drawn)	0.84	16	5	-5
CC(=O)Nc1ccc(S(=O)(=O)N2CCc3c(Cl)cccc3C2)cc1	-4.3*	0	-10	10
CCOc1ccccc1NC(=O)CSc1nnc(Cn2c(=O)sc3ccccc32)n1C	-0.63	nt	nt	nt
SMILES	Cav32 inh	HUVEC tox IL1B	IL1B NFkB pot	NFkB transloc inh
COc1cc(NC(=O)COC(=O)c2nc3nc(C)cc(C)n3n2)cc(OC)c1	-0.12	-5	-10	10
C=CCOC(=O)C1=C(C)Nc2nc3ccccc3n2C1c1ccncc1 (stereo not drawn)	1.3	-12	-13	13
CCOC(=O)c1c(Nc2nc(C)c(C(=O)NC)s2)sc(C)c1C	-0.14	-16	0	0
O=C(Nc1nc2ccccc2s1)C1CC(=O)N(c2ccc(F)cc2)C1 (stereo not drawn)	-4.6*	-19	8	-8
CCOC(=O)c1c(-c2cccc(C)c2)csc1NC(=O)C1CC=CCC1C(=O)O (stereo not drawn)	-8.9*	-1	2	-2
COc1ccc(CN2C(=O)c3ccccc3C(/C=N\OCc3ccc(F)cc3)C2=O)cc1 (stereo not drawn)	-3.7*	-39	2	-2
CCn1c(C(=O)N2CCC(C(=O)NCCCSC3CCCCC3)CC2)cc2sccc21	-7*	11	6	-6
Oc1ccc(Cl)cc1/C=N/c1nccs1	-3.4*	-19	9	-9
CC(C)(C)NC(=O)Cn1c(-c2nonc2N)nc2ccccc21	1	-4	1	-1
CCCCn1nc(-c2ccccc2)c2nc3ccccc3nc21	-7.3*	3	-14	14
NC(=O)CC(NC(=O)Cc1ccc(Br)cc1)c1ccc(N2CCN(c3ccccc3)CC2)c([N+](=O)[O-])c1 (stereo not drawn)	0.49	nt	nt	nt
CCOc1ccc(C2C(C#N)=C(N)Oc3cc(C)n(CCN(C)C)c(=O)c32)cc1OCC (stereo not drawn)	0.43	-8	15	-15
CCCCOc1cccc(C(=O)NNC(=S)NC2CCCCC2)c1	-5.8*	nt	nt	nt
O=c1oc2c3c4c(cc2c(C(F)(F)F)c1CCN1CCOCC1)CCCN4CCC3	-6.6*	-10	13	-13

High-throughput results deposited in PubChem BioAssay by several laboratories.
